# The entries come from a sample that favours hits as a whole.
# Tgondii IFNg: T. gondii growth inhibition with IFN-gamma, primary screen, cell-based; Toxoplasma gondii growth in IFN-gamma-treated host cells; active compounds read low; activity change, negative = inhibition, % (test concentration not listed); 69,000 compounds, 3.8% hits; AID 1259416, 2018; in the data active = activity change below about -70%, passing the limit was not always enough;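 also: host cells are HeLa cells infected with Toxoplasma gondii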
# Starred values were filed as active, the others as inactive; i = inactive; ! = not confirmed by another sample.
SMILES,Tgondii IFNg
OC(c1ccccc1)(c1ccccc1)c1cnc[nH]1,-62.1
O=C(NCc1cccs1)c1cc2cccnc2n(Cc2ccc(F)cc2)c1=O,-10.4
Cc1cccc(NC(=O)c2c(O)c3cccnc3n(Cc3ccccc3)c2=O)c1,139.3
C=CCN1CC[C@H]2[C@@H]1CCN2C(=O)c1cc(C)on1,19.3
c1ccc(OCC2COCCC23CCNCC3)nc1 (configuration not stated),4.3
CNC(=O)C[C@@H]1C[C@@H]2CN(Cc3ccncc3)C[C@H]2O1,-47.6
c1cnc(N2CCOCC3(CCCNC3)C2)cn1 (configuration not stated),4.2
CCN1C[C@]2(COC(=O)c3ccccc3N3C(=O)C[C@H](C)C3=O)CC[C@H](OC)[C@@]34[C@@H]5C[C@H]6[C@H](OC)[C@@H]5[C@](O)(C[C@@H]6OC)[C@@](O)([C@@H](OC)[C@H]23)[C@@H]14,13.1
Oc1cc(Cl)ccc1Oc1ccc(Cl)cc1Cl,-86.9*
C/C(=C\c1csc(C)n1)[C@@H]1C[C@@H]2O[C@@H]2CCC[C@H](C)[C@H](O)[C@@H](C)C(=O)C(C)(C)[C@@H](O)CC(=O)O1,-68.1
Cc1ccnc(-n2cccc2CN2[C@@H]3CC[C@H]2CN(C)C(=O)C3)c1,4.5
CN(C)CCN1C[C@H](OCc2ccccn2)[C@@H]2COC[C@@H]21,-39.6
Cn1cccc1CN1CCC2(CCCN(Cc3ccccn3)C2)C1 (configuration not stated),-4.5
CN1CCc2cc(O)cc3c2[C@H]1Cc1ccc(O)c(O)c1-3,-5.6
Cc1cc(C)c2c(CC(=O)N(C)CCN(C)C)coc2c1,-3.3
CN1C[C@@H](NC(=O)c2cscn2)C2OCCCC21 (some centres not stated),-2.5
O=C(NC1CCCC1)c1cc2cccnc2n(Cc2ccc(Cl)cc2)c1=O,74.1
c1cncc(COC[C@@]23COC[C@@H]2CN(Cc2ccco2)C3)c1,-1.9
C#CC1(O)CCC2C3CCC4=CC(=O)CCC4(C)C3CCC21C (configuration not stated),-42.6
NS(=O)(=O)c1ccc(CC(=O)N2CCCCC2CN2CCCCC2)cc1 (configuration not stated),-5.2
O=C(NCc1ccco1)c1c(O)c2cccnc2n(Cc2ccccc2)c1=O,-99.5*
O=C(NCc1cc(F)cc(F)c1)c1c(O)c2cccnc2n(Cc2ccccc2)c1=O,-103.2*
Cc1cccc(-c2ncc(CN3C[C@H]4CC[C@H]3C4)cn2)c1,9.4
C=CCN1CCN(CC2CCOCC2)Cc2cccnc21,-29.1
COCCNC(=O)c1cc2cccnc2n(Cc2ccccc2)c1=O,17.6
SMILES,Tgondii IFNg
c1cncc(OC2COC3(CCCN(Cc4ccco4)C3)C2)c1 (configuration not stated),3.7
Cc1ccc(CNC(=O)c2cc3cccnc3n(Cc3ccc(Cl)cc3)c2=O)cc1,30.5
CSc1ccc(C(=O)N[C@H]2c3ccccc3[C@@H]3CNC[C@H]32)s1,-0.7
CC(NC(=O)c1cc2cccnc2n(Cc2ccccc2F)c1=O)c1ccccc1 (configuration not stated),18.1
Cc1cc(C)c(NC(=O)c2cc3cccnc3n(Cc3ccc(F)cc3)c2=O)c(C)c1,-77.7*
O=C(NCc1ccc(Cl)cc1)c1cc2cccnc2n(Cc2ccccc2F)c1=O,107.9
CCC1CN(Cc2ccc(Cl)cc2F)CCN1C(C)C (configuration not stated),11.3
O=C(Nc1ccc(Cl)cc1)c1cc2cccnc2n(Cc2ccc(F)cc2)c1=O,0.5
C=CCN1CC[C@@H]2[C@@H]1CCN2C(=O)c1cncc(C)c1,-98.4*
CNC(=O)N[C@@H]1c2cccc(F)c2C2CNCC21 (some centres not stated),-33.6
Cn1cc(C(=O)C(=O)N[C@H]2CN3CCC2CC3)c2ccccc21,-79.7*!
O=Cc1cn(Cc2ccc(F)cc2)c2ccccc12,-2.7
CC(C)NC(=O)[C@H]1CCS(=O)(=O)[C@H]2CNC[C@@H]12,-21.8
Cc1cccc(NC(=O)c2c(O)c3cccnc3n(Cc3ccccc3)c2=O)c1C,14.9
C#C[C@]1(O)CC[C@H]2[C@@H]3CCC4=CC(=O)CC[C@]4(C)[C@H]3CC[C@@]21C,-16.4
Cc1nc(CCNC(=O)[C@@]23CNC[C@@H]2CN(C)C3)cc(=O)[nH]1,-1.7
COc1ccc(CNC(=O)c2cc3cccnc3n(Cc3ccc(F)cc3)c2=O)cc1,-42.9
COc1ccc(CNC(=O)c2cc3cccnc3n(Cc3ccccc3)c2=O)cc1,-74.0*
C/C=C(\C)C(=O)N[C@@H](c1ccccc1)[C@@H](O)C(=O)O[C@H]1C[C@@]2(O)[C@@H](OC(=O)c3ccccc3)[C@@H]3[C@]4(OC(C)=O)CO[C@@H]4C[C@H](O)[C@@]3(C)C(=O)[C@H](OC(C)=O)C(=C1C)C2(C)C,-89.1*
C[C@]12CCC3[C@@H](CC[C@@H]4C[C@H](O)CC[C@]34C)[C@@H]1CCC2=O (some centres not stated),37.2
CC(=O)Nc1ccc(CN(C)C(C)Cc2ccccn2)cc1 (configuration not stated),-4.8
CC(=O)OCC(=O)[C@H]1CC[C@H]2[C@@H]3CC[C@H]4C[C@H](O)CC[C@]4(C)[C@H]3C(=O)C[C@]12C,2.0
CN1CCN2CCN(Cc3cnn4cccnc34)CC2C1 (configuration not stated),0.6
Cc1cnc(N2CCC[C@H]3CN(CC(=O)N(C)C)C[C@H]32)nc1,i
O=C(Nc1ccc(F)cc1Cl)c1c(O)c2cccnc2n(Cc2ccccc2)c1=O,142.0
SMILES,Tgondii IFNg
CCN1C[C@H]2CN(Cc3cccs3)C[C@H]2C1=O,-42.9
O=C(Nc1ccc(F)cc1)c1cc2cccnc2n(Cc2ccccc2)c1=O,90.7
CN1CCC2(CCCN2C(=O)c2ccno2)CC1,47.3
c1ccc(COC[C@@H]2CCC3C(CCN3Cc3ccoc3)O2)nc1 (some centres not stated),-2.6
O=C(Nc1ccc(OC(F)(F)F)cc1)c1cc2cccnc2n(Cc2ccc(Cl)cc2)c1=O,27.7
COCCCN1CCCCC12CC(=O)N(c1cncnc1)C2 (configuration not stated),63.7
C[C@]12CC[C@@H]3c4ccc(O)c(O)c4CC[C@H]3[C@@H]1CC[C@@H]2O,35.5
CC(N)Cn1ccc2cc(F)c(Cl)cc21 (configuration not stated),6.9
CC(=O)O[C@H]1C(=O)[C@@]2(C)C([C@H](OC(=O)c3ccccc3)[C@]3(O)C[C@H](O)C(C)=C1C3(C)C)[C@]1(OC(C)=O)CO[C@@H]1C[C@@H]2O (some centres not stated),-74.2*
C/C(=C\c1csc(C)n1)[C@H]1C[C@@H]2O[C@]2(C)CCC[C@H](C)[C@H](O)[C@@H](C)C(=O)C(C)(C)[C@H](O)CC(=O)O1,-74.9*
O=C1[C@H]2CN(Cc3ccccn3)C[C@H]2CN1c1ccsc1,5.9
Oc1ccc(CN2CCN(Cc3cccc(F)c3)CC2)c(Cl)c1,-21.2
O=C(NCC1CCOCC1)c1cnc(Nc2ccc(Cl)cc2Cl)nc1C(F)(F)F,-73.8*
Cc1ccccc1CNC(=O)c1c(O)c2cccnc2n(Cc2ccccc2)c1=O,-119.4*

# From PubChem BioAssay
